Test results as given in PubChem BioAssay.

These molecules were tested on Noggin (protein binding on small-molecule microarray) (assay: Noggin binders on small-molecule microarray, primary screen, biochemical, 635/667 nm fluorescence (AID 1095;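 also: score merges 667 nm feature fluorescence with signal to noise over triplicate slides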)). Details: 635 nm fluorescence, higher = more signal.

| Compound | composite z-score |
| --- | --- |
| COC(=O)[C@@]1(Cc2ccccc2)[C@H]2c3cc(C(=O)N4CCCC4)n(Cc4ccc(OC(F)(F)F)cc4)c3C[C@H]2CN1C(=O)c1ccccc1 | 0.0283 |
| CO[C@H]1O[C@H](CO)[C@@H](OC(=O)c2ccc(Br)cc2)[C@@H]2OC(=O)[C@H](Cc3cccc(Br)c3)C/C=C/C[C@@H](Cc3cccc(Br)c3)C(=O)O[C@@H]12 | 0.553 |
| Cc1ccc(N2C(=O)c3ccccc3[C@](C)(C(=O)NC(C)C)[C@@H]2c2ccc(CO)cc2)nc1 | -2.13 |
| NC(=O)[C@@H]1[C@H]2C(=O)O[C@H](c3ccccc3)[C@H](c3ccccc3)N2[C@H](c2ccccc2OCCO)[C@@]12C(=O)Nc1ccc(C#CCCO)cc12 | -0.209 |
| O=C1O[C@H](c2ccccc2)[C@H](c2ccccc2)N2[C@H]1[C@@H](C(=O)N1CCN(c3ncccn3)CC1)[C@]1(C(=O)Nc3ccc(C#CCCO)cc31)[C@H]2c1ccc(OCCO)cc1 | 1.47 |
| CCCC=C(CCC)[C@@H](NS(=O)(=O)c1cccc2cccnc12)c1ccc(C(=O)OC)cc1 | 2.03 |
